In PubChem BioAssay (NCATS):
Records with an inconclusive call do not appear. A number with no mark means an inactive call. Active and inactive are the calls of the source. Calls come from the whole dose curve; as a rule, active = well fitted cell-killing curve with a large enough effect; inconclusive = small, poorly fitted or top-dose-only effect, or effect the other way; inactive = no such curve, though single readings can be large or run the other way.

Assay: Viability qHTS for spleen associated tyrosine kinase inhibitor (SYKi) drug resistant MV4-11 cells (AID 1963824); note: nearly all actives have a fitted effect of over 35% in size
Conditions: SYKi-resistant MV4-11 viability, CellTiter-Glo, 72 h; series mostly up to 45 µM; viability, % of control: at the top concentration
Procedure, shortened: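 SYK inhibitor-resistant MV4-11 AML cells, 500 per well, added to predispensed compounds and incubated 72 hr at 37 C, 5% CO2. Viability measured by CellTiter-Glo luminescence after 10 min at room temperature.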
Potency is the fitted concentration of half-maximal effect.

| Structure (SMILES) | viability, % of control | Potency |
| --- | --- | --- |
| C=C[C@@H]1[C@H](O[C@@H]2O[C@H](CO)[C@@H](O)[C@H](O)[C@H]2O)OC=C(C(=O)O)[C@H]1CCOC(=O)/C=C/c1ccc(O)c(O)c1 | 67.3% [at 17.3 µM] |  |
| N#Cc1ccc(-c2cnc3[nH]cc(NC(=O)c4cccnc4)c3c2)cc1 |  | 0.92 µM (active) |
| O=C(c1ccccc1)c1c(O)cc(O)cc1O[C@@H]1O[C@H](CO)[C@@H](O)[C@H](O)[C@H]1O | 90.3% |  |
| CCC/C=C/C=C/C1CC(O)C2(O)C(=O)OCC12 (stereo unspecified) | 87.1% |  |
| CCCCC(CC)CN=C(N)NC(N)=NCCCCCCN=C(N)NC(N)=NCC(CC)CCCC (stereo unspecified) |  | 2.66 µM (active) |
| C[C@H]1CO[C@@H]2Cn3cc(C(=O)NCc4ccc(F)cc4F)c(=O)c(O)c3C(=O)N12 |  | 7.31 µM (active) |
| COc1ccc(C[C@H](C)NC[C@@H](O)c2ccc(O)c(NC=O)c2)cc1 | 74.3% |  |
| O=C(Nc1ccc(S(=O)(=O)Nc2nccs2)cc1)c1cc(-c2ccccc2)nc2ccccc12 |  | 16.4 µM (active) |
| COc1cc(O)c2c(c1)C1(OC2=O)C(C)=CC(=O)C1O (stereo unspecified) |  | 16.4 µM (active) |
| CCNC(=O)c1noc(-c2cc(C(C)C)c(O)cc2O)c1-c1ccc(CN2CCOCC2)cc1 |  | 0.0073 µM (active) |
| CC1(C)CC[C@]2(C(=O)O[C@@H]3O[C@H](CO)[C@@H](O)[C@H](O)[C@H]3O)CC[C@]3(C)C(=CCC4[C@@]5(C)C[C@H](O)[C@H](O[C@@H]6O[C@H](C(=O)O)[C@@H](O)[C@H](O)[C@H]6O)[C@@](C)(CO)C5CC[C@]43C)C2C1 (stereo partly specified) | 20.7% [at 9.25 µM] |  |
